Columns and labels:
Experiment in all cases: DAPPL (digital affinity profiling via proximity ligation, sequencing); 10 mM Tris-HCl pH 7.5, 50 mM NaCl, 1 mM DTT, 4% glycerol, room temperature, 30 min; GST-TFs on glutathione beads, 16-mer random dsDNA library, 0.1% formaldehyde crosslink after washing; high values mean tight binding
Details in all cases: protein: recombinant; tags: N-terminal GST; dsDNA, one strand shown
ERF = target: T1, ERF (Homo sapiens, UniProt P50548 1-548)
T1 sequence: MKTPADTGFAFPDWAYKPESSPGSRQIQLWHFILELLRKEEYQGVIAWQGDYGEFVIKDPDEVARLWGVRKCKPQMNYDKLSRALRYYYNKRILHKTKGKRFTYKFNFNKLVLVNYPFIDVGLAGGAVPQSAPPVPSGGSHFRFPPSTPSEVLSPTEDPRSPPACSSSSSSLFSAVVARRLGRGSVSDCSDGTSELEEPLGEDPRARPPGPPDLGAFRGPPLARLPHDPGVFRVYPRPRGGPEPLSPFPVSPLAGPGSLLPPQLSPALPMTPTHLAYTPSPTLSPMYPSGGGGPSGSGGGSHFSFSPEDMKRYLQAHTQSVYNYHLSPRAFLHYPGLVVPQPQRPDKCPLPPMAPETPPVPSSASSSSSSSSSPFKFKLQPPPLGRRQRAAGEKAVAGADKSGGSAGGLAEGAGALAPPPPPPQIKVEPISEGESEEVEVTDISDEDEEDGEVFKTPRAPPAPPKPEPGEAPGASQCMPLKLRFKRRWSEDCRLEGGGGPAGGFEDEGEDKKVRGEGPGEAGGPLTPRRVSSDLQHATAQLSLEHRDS
In short: (§1)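 Sequencing on an Illumina NextSeq500 followed washing, crosslinking with 0.1% formaldehyde, proximity ligation (BsaI/T4 ligase, 1 h, 37 °C) and PCR amplification of pools that had been incubated for 30 min at room temperature with 200 nmole of a random double-stranded 16-mer DNA library in Tris/NaCl/DTT/glycerol buffer. Each pool held DNA-barcoded human transcription factors, expressed in yeast as GST fusions and captured on glutathione beads, plus a tag-only sample. Binding signal is a hexamer's read frequency for a factor divided by its frequency in the tag-only sample.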

ETV3L = target: T2, ETV3L (Homo sapiens, UniProt Q6ZN32 1-361)
T2 sequence: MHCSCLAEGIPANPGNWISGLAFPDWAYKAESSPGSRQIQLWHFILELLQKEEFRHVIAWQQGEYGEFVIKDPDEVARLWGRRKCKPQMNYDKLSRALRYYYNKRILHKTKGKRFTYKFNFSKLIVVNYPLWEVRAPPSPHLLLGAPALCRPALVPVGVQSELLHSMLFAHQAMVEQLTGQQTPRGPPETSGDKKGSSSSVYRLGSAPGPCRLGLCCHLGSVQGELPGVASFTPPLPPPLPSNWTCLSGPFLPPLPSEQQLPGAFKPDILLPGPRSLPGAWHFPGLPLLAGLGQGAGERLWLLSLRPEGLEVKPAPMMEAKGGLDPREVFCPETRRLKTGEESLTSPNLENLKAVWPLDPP
In short: as §1

ETS2 = target: T3, ETS2 (Homo sapiens, UniProt P15036 1-469)
T3 sequence: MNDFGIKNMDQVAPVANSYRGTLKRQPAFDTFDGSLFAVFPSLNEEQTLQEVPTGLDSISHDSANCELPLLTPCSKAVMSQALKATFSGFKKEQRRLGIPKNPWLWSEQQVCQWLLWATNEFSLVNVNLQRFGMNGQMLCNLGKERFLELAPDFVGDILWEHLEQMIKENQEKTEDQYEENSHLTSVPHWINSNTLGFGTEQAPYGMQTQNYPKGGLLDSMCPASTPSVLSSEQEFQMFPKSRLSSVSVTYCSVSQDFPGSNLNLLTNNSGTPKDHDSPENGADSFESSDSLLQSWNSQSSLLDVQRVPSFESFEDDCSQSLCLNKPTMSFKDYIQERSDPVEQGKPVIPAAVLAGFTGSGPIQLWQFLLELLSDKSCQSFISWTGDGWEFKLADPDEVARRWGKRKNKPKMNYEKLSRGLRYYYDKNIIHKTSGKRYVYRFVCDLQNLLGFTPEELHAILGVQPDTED
In short: as §1

SPDEF = target: T4, SPDEF (Homo sapiens, UniProt O95238 1-335)
T4 sequence: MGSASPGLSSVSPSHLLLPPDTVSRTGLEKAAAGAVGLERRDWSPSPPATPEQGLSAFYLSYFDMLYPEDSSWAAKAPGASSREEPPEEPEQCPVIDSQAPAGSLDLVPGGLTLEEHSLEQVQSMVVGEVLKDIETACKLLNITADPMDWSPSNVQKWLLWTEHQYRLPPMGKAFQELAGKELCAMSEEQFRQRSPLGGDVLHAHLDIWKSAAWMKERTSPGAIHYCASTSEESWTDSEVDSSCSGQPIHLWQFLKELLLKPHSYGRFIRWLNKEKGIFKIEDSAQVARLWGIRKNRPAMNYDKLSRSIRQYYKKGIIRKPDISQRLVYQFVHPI
In short: as §1

ETV7 = target: T5, ETV7 (Homo sapiens, UniProt Q9Y603 1-341)
T5 sequence: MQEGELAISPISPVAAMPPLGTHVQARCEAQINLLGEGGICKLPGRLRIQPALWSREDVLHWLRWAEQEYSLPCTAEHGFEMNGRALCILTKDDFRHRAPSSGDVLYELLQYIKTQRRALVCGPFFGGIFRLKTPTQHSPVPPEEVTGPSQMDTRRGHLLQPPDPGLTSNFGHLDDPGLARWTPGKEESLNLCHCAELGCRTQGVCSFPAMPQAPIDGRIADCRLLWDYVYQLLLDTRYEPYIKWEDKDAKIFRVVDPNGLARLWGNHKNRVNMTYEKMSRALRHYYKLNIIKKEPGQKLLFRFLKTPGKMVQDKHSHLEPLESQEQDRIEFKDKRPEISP
In short: as §1

ELF5 = target: T6, ELF5 (Homo sapiens, UniProt Q9UKW6-2 1-255)
T6 sequence: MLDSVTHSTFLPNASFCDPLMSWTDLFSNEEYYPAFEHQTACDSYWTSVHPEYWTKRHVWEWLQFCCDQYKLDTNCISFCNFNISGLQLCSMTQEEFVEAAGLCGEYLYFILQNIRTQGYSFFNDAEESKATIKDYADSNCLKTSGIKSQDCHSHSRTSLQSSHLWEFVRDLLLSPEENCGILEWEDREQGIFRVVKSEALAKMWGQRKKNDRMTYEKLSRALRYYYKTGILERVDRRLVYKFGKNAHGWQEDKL
In short: as §1

ETV3 = target: T7, ETV3 (Homo sapiens, UniProt P41162-2 1-143)
T7 sequence: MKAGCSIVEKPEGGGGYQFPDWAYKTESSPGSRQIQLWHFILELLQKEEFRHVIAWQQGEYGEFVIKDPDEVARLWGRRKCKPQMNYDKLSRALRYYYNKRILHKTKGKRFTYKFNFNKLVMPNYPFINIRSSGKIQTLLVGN
In short: as §1

ETV6 = ETV6 (Homo sapiens, UniProt P41212 1-452)
In short: as §1

Sequence of ETV6 (P41212 whole entry): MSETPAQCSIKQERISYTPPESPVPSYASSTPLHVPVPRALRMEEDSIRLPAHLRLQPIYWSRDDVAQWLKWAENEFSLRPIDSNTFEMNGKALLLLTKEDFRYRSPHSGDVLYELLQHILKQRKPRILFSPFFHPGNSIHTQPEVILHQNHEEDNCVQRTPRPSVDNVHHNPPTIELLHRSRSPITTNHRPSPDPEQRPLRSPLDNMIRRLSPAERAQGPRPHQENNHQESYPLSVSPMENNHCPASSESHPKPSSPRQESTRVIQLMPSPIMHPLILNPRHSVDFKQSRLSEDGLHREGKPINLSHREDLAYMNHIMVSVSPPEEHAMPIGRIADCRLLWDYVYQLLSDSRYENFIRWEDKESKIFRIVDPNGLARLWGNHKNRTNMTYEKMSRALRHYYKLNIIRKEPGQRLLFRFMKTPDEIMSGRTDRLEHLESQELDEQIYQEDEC

Sequence	binding signal (ERF)	binding signal (ETV3L)	binding signal (ETS2)	binding signal (SPDEF)	binding signal (ETV7)	binding signal (ELF5)	binding signal (ETV3)	binding signal (ETV6)
ATAAAC	1.19 fold enrichment (6-mer frequency, TF over GST control)	1.18 fold enrichment (6-mer frequency, TF over GST control)	1.18 fold enrichment (6-mer frequency, TF over GST control)	1.16 fold enrichment (6-mer frequency, TF over GST control)	1.05 fold enrichment (6-mer frequency, TF over GST control)	1.17 fold enrichment (6-mer frequency, TF over GST control)	1.1 fold enrichment (6-mer frequency, TF over GST control)	1.19 fold enrichment (6-mer frequency, TF over GST control)
GGAACT	1.48 fold enrichment (6-mer frequency, TF over GST control)	1.71 fold enrichment (6-mer frequency, TF over GST control)	1.88 fold enrichment (6-mer frequency, TF over GST control)	1.94 fold enrichment (6-mer frequency, TF over GST control)	1.56 fold enrichment (6-mer frequency, TF over GST control)	2.25 fold enrichment (6-mer frequency, TF over GST control)	1.93 fold enrichment (6-mer frequency, TF over GST control)	1.84 fold enrichment (6-mer frequency, TF over GST control)
GCCCGC	1.11 fold enrichment (6-mer frequency, TF over GST control)	1.09 fold enrichment (6-mer frequency, TF over GST control)	1.02 fold enrichment (6-mer frequency, TF over GST control)	1.04 fold enrichment (6-mer frequency, TF over GST control)	1.13 fold enrichment (6-mer frequency, TF over GST control)	1.1 fold enrichment (6-mer frequency, TF over GST control)	1.16 fold enrichment (6-mer frequency, TF over GST control)	1.07 fold enrichment (6-mer frequency, TF over GST control)
GTTCCA	1 fold enrichment (6-mer frequency, TF over GST control)	1.04 fold enrichment (6-mer frequency, TF over GST control)	1.13 fold enrichment (6-mer frequency, TF over GST control)	1.1 fold enrichment (6-mer frequency, TF over GST control)	1.12 fold enrichment (6-mer frequency, TF over GST control)	1.07 fold enrichment (6-mer frequency, TF over GST control)	1.04 fold enrichment (6-mer frequency, TF over GST control)	1.04 fold enrichment (6-mer frequency, TF over GST control)
CCTACC	1.37 fold enrichment (6-mer frequency, TF over GST control)	1.37 fold enrichment (6-mer frequency, TF over GST control)	1.36 fold enrichment (6-mer frequency, TF over GST control)	1.35 fold enrichment (6-mer frequency, TF over GST control)	1.21 fold enrichment (6-mer frequency, TF over GST control)	1.44 fold enrichment (6-mer frequency, TF over GST control)	1.35 fold enrichment (6-mer frequency, TF over GST control)	1.32 fold enrichment (6-mer frequency, TF over GST control)
AAGTTG	1.08 fold enrichment (6-mer frequency, TF over GST control)	1.11 fold enrichment (6-mer frequency, TF over GST control)	1.11 fold enrichment (6-mer frequency, TF over GST control)	1.02 fold enrichment (6-mer frequency, TF over GST control)	1.26 fold enrichment (6-mer frequency, TF over GST control)	1.17 fold enrichment (6-mer frequency, TF over GST control)	1.07 fold enrichment (6-mer frequency, TF over GST control)	1.17 fold enrichment (6-mer frequency, TF over GST control)
ACATAC	1.23 fold enrichment (6-mer frequency, TF over GST control)	1.15 fold enrichment (6-mer frequency, TF over GST control)	1.21 fold enrichment (6-mer frequency, TF over GST control)	1.2 fold enrichment (6-mer frequency, TF over GST control)	1.12 fold enrichment (6-mer frequency, TF over GST control)	1.14 fold enrichment (6-mer frequency, TF over GST control)	1.18 fold enrichment (6-mer frequency, TF over GST control)	1.17 fold enrichment (6-mer frequency, TF over GST control)
TTTACG	1.22 fold enrichment (6-mer frequency, TF over GST control)	1.31 fold enrichment (6-mer frequency, TF over GST control)	1.29 fold enrichment (6-mer frequency, TF over GST control)	1.26 fold enrichment (6-mer frequency, TF over GST control)	1.25 fold enrichment (6-mer frequency, TF over GST control)	1.32 fold enrichment (6-mer frequency, TF over GST control)	1.19 fold enrichment (6-mer frequency, TF over GST control)	1.27 fold enrichment (6-mer frequency, TF over GST control)

From PMC7862700, “An all-to-all approach to the identification of sequence-specific readers for epigenetic DNA modifications on cytosine”
